Assay results as given in PubChem BioAssay (Tox21).
Results filed as inconclusive are left out. A call without a number means that no potency is given here. Unmarked numbers belong to inactive results. Active and inactive are the calls of the source. Calls come from the whole dose curve; as a rule, active = well fitted cell-killing curve with a large enough effect in the repeat runs; inconclusive = weak or mixed curves, or effect the other way; inactive = no such curve, though single readings can be large or run the other way.

Experiment: qHTS assay to identify small molecule agonists of the estrogen receptor alpha (ER-alpha) signaling pathway in the presence of an antagonist - cell viability counter screen (AID 1259386);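 note: cells exposed to compounds for 22 h at 37 °C before the viability read; nearly all actives have a fitted effect of over 30% in size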
Details: VM7Luc4E2 viability, CellTiter-Fluor fluorescence, 22 h; series mostly up to 92.4 µM
Excerpt: National Center for Advancing Translational Sciences [NCATS]
NIH Chemical Genomics Center [NCGC]
U.S. Environmental Protection Agency [EPA]
National Institutes of Environmental Health Sciences [NIEHS]
National Toxicology Program [NTP]
U.S. Food and Drug Administration [FDA]
Estrogen receptor (ER), a member of nuclear hormone receptor plays an important role in development, metabolic homeostasis and reproduction. Two subtypes of ER, ER-alpha and ER-beta, have similar expression patterns with some uniqueness in both types. Endocrine disrupting chemicals (EDCs) and their interactions with steroid hormone receptors like ER causes disruption of normal endocrine function. Therefore, it is important to understand the effect of environmental chemicals in ER signaling pathway. For identifying ER agonists, VM7Luc4E2 cell line has been used in the current assay.
VM7Luc4E2 cell line (provided by Denison MS, University of California) endogenously expresses full-length ER-alpha and is stably transfected with a plasmid containing four estrogen responsive elements (ERE) upstream of a luciferase reporter gene. This current screening for measuring luciferase reporter gene activity using VM7Luc4E2 cells against Tox21 10K library collection is a confirmation study on agonist mode screening in presence of ER-antagonist (ICI-182,780) at 10.0nM final concentration. The cytotoxicity of the compounds was tested in parallel by measuring the cell viability using CellTiter-Fluor assay system (Promega, Madison, WI) in the same wells.
Tox21 Assay Protocol Summary:
VM7Luc4E2 cells were cultured in phenol red free assay medium containing 10% charcoal stripped FBS for 5 days prior to the assay. The cells were dispensed at 4,000 cells in 4uL of assay medium per well into white wall/solid-bottom 1536-well plates (Corning Life Sciences, Corning, NY) using a Multidrop Combi (Thermo Fisher Scientific Inc., Waltham, MA) dispenser. After the assay plates were incubated at 37C and 5% CO2 for 24hr, 1uL of 10.0nM (final concentration) ICI-182,780 or assay buffer was added using two separate tips of Flying Reagent Dispenser (FRD, Aurora Discovery, San Diego, CA). Then 23nL of compounds dissolved in DMSO at 15 concentrations and positive controls or DMSO only was transferred to the assay plates by a Pintool station (Wako, San Diego, CA). The assay plates were incubated at 37C and 5% CO2 for 22hr. After 21hr incubation at 37C, 1uL/well CellTiter-Fluor reagent (Promega Corporation, Madison, WI) was added to each well using FRD and after 1hr incubation at 37C and 5% CO2, the fluorescence signal was measured on ViewLux plate reader (PerkinElmer, Shelton, CT).

Compound	Potency	activity change, negative = cytotoxicity
CCCCCCCCc1ccc(S(=O)(=O)O)cc1	inactive	–
CC(C)=CCCC(C)CCOC=O (stereo not given)	inactive	–
CN1CCN(N)CC1	inactive	–
Cc1c(-c2ccccc2)oc2c(C(=O)OCCN3CCCCC3)cccc2c1=O	inactive	–
CCN(CC)CC1CCCCN1CC(=O)N1c2ccccc2C(=O)Nc2cccnc21 (stereo not given)	inactive	–
COc1ccc2nc(NC(=O)Nc3ccccc3)sc2c1	inactive	–
Cc1ncc(CO)c(CN)c1O	inactive	–
CC(Oc1c(Cl)cccc1Cl)C1=NCCN1 (stereo not given)	inactive	–
CC(=O)N(CC(O)CN(C(C)=O)c1c(I)c(C(=O)NCC(O)CO)c(I)c(C(=O)NCC(O)CO)c1I)c1c(I)c(C(=O)NCC(O)CO)c(I)c(C(=O)NCC(O)CO)c1I (stereo not given)	inactive	–
OCCN(CCO)c1ccccc1	inactive	–
Cc1c(N)cccc1N	inactive	–
CCc1cc2cc(OC)c(OC)cc2c(Cc2ccccc2)n1	inactive	–
CC(C)Nc1nc(N)nc(Cl)n1	inactive	–
CN(C)Cc1ccccc1	inactive	–
CCC(=O)O[C@]1(C(=O)SCF)[C@H](C)C[C@H]2[C@@H]3C[C@H](F)C4=CC(=O)C=C[C@]4(C)[C@@]3(F)[C@@H](O)C[C@@]21C	inactive	–
O=C1CCCCC1C1CCCCC1 (stereo not given)	inactive	–
CC/C=C\CCOC(=O)CCCCC	inactive	–
CC(C)(C)C1CCCCC1=O (stereo not given)	inactive	–
CCOc1ccc(NC(N)=O)cc1	inactive	–
CN(CCCN1c2ccccc2CCc2ccccc21)CC(=O)c1ccc(Cl)cc1	inactive	–

Compound	Potency	activity change, negative = cytotoxicity
O=c1[nH]cnc2c1ncn2[C@@H]1O[C@H](CO)[C@@H](O)[C@H]1O	inactive	–
CNCCC(Oc1ccccc1OC)c1ccccc1 (stereo not given)	inactive	–
CC(C)(CO)[C@@H](O)C(=O)NCCC(=O)O	inactive	–
CCN[C@H]1CN(CCCOC)S(=O)(=O)c2sc(S(N)(=O)=O)cc21	inactive	–
Cc1ccc(C=O)s1	inactive	–
CO[C@@]1(NC(=O)CSCC#N)C(=O)N2C(C(=O)O)=C(CSc3nnnn3C)CS[C@@H]21	inactive	–
Oc1ccccc1F	inactive	–
CCCCNc1ccc(C(=O)OCCN(CC)CC)cc1	inactive	–
CC(C)C1=CC2=CC[C@@H]3[C@](C)(CCC[C@@]3(C)C(=O)O)[C@H]2CC1	inactive	–
C=CC(C)(O)CC/C=C(\C)CCC=C(C)C (stereo not given)	inactive	–
CC1(C)C(=O)N(Cl)C(=O)N1Br	inactive	–
CC(C)(C)c1ccc(OC(=O)c2ccccc2O)cc1	inactive	–
CCCCCCCCCCCCCCCCOP(=O)([O-])OCC[N+](C)(C)C	inactive	–
CC(C)(C)c1cccc(O)c1	inactive	–
CCOC(=O)C(Br)c1ccccc1 (stereo not given)	inactive	–
C=CC1CO1 (stereo not given)	inactive	–
Cc1ccccc1C(=O)Nc1ccc(C(=O)N2CCCC(O)c3cc(Cl)ccc32)c(C)c1 (stereo not given)	inactive	–
CC1=CC(=O)CC(C)(C)C1=O	inactive	–
C[C@@H]1CN(c2c(F)c(F)c3c(=O)c(C(=O)O)cn(C4CC4)c3c2F)C[C@H](C)N1	–	0.208% [at 19 µM]
CCCCCCOc1ccc(N)cc1	inactive	–
